# Measurements reported in PubChem BioAssay (Tox21).
# Records with an inconclusive call do not appear. Values without a mark were called inactive. Calls come from the whole dose curve; as a rule, active = well fitted inhibition curve with a large enough effect in the signal ratio in the repeat runs (not every such curve was filed as active); inconclusive = weak or mixed curves, or effect the other way; inactive = no such curve, though single readings can be large or run the other way; the % refers to the signal ratio.
# Biological target: Vitamin D3 receptor (Homo sapiens) (UniProt P11473)
# Sequence (P11473 whole entry, looked up): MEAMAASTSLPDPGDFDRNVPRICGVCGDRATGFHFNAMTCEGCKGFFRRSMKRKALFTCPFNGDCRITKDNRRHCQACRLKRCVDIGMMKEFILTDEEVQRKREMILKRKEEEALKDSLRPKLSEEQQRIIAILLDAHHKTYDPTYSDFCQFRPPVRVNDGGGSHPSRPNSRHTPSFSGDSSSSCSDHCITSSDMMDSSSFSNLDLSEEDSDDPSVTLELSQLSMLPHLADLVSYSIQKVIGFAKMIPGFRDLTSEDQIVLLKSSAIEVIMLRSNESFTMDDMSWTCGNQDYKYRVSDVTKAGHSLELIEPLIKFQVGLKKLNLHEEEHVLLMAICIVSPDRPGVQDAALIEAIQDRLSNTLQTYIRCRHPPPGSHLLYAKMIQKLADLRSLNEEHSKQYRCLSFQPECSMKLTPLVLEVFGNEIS
# Assay: qHTS assay to identify small molecule antagonists of the vitamin D receptor (VDR) signaling pathway (AID 743223)
# Conditions: VDR-UAS-bla HEK293T, beta-lactamase FRET ratio, 16 h; series mostly up to 61 µM; activity change, negative = inhibition: at the top concentration
# From the text: U.S. Tox21 Program National Center for Advancing Translational Sciences [NCATS] NIH Chemical Genomics Center [NCGC] U.S. Environmental Protection Agency [EPA] National Institutes of Environmental Health Sciences [NIEHS] National Toxicology Program [NTP] U.S. Food and Drug Administration [FDA] Tox21 Assay Overview: The vitamin D receptor (VDR), a member of nuclear hormone receptor superfamily, plays a critical role in calcium homeostasis and bone metabolism. It is also involved in cell differentiation and growth, and thrombogenicity.
# Tox21 Assay Protocol Summary: VDR-bla cells were dispensed at 2,000 cells/5 uL of assay medium per well into black wall/clear-bottom 1536-well plates using a Multidrop Combi (Thermo Fisher Scientific, Waltham, MA) dispenser. After the assay plates were incubated at a 37C and 5% CO2 for 4 h, 23 nL of compounds dissolved in DMSO, positive controls or DMSO only was transferred to the assay plate by a Pintool station (Kalypsys, San Diego, CA), followed by addition of 1 uL of 1alpha, 25-Dihydroxy Vitamin D3 (3 nM, final concentration in the wells) using a Bioraptr Flying Reagent Dispenser (FRD) workstation (Beckman Coulter, Indianapolis, IN). The plates were incubated at 37C and 5% CO2 for 16 h, and then 1 uL of LiveBLAzerTM B/G FRET substrate was added using a Bioraptr FRD. The plates were incubated at room temperature for 2 h and fluorescence intensity was measured by an Envision plate reader (PerkinElmer, Shelton, CT).
# % is set by controls: 0 for no effect and ±100 for the full control effect.
row,SMILES,"activity change, negative = inhibition"
1,CC1CCCO1 (stereo not given),11.2%
2,CC(=O)OC(C)C[N+](C)(C)C (stereo not given),9.56%
3,CC1CCCC(=O)C1=O (stereo not given),-0.0629%
4,O=C1NC(=O)c2cccc3cccc1c23,-2.16%
5,C[C@@H]1C[C@H]2[C@@H]3CCC4=CC(=O)C=C[C@]4(C)[C@@]3(F)[C@@H](O)C[C@]2(C)[C@@]1(O)C(=O)COP(=O)(O)O,0.613%
6,CCC(=O)OCc1ccc(OC)cc1,10.5%
7,C1=CCC2CC=CC2C1 (stereo not given),-0.717%
8,CC1CCc2nccnc21 (stereo not given),0.972%
9,CCCOC(=O)c1c(Cl)c(Cl)c(Cl)c(Cl)c1C(=O)OCCC,-11.5%
10,COc1ccc(C2C(=O)c3ccccc3C2=O)cc1,1.47%
11,Cc1ccc(NC(=O)N(C)C)cc1NC(=O)N(C)C,-16.3%
12,O=C(C(=O)c1ccco1)c1ccco1,-11.2% [at 78.8 µM]
13,CC(=O)Oc1cccc(O)c1,2.99%
14,C=Cc1ccc(OC(C)=O)cc1,-0.459%
15,ClC1=C(Cl)C1(Cl)Cl,3.33% [at 78.8 µM]
16,CC[C@H]1OC(=O)[C@H](C)[C@@H](O[C@H]2C[C@@](C)(OC)[C@@H](O)[C@H](C)O2)[C@H](C)[C@@H](O[C@@H]2O[C@H](C)C[C@H](N(C)C)[C@H]2O)[C@](C)(O)C[C@@H](C)/C(=N\OCOCCOC)[C@H](C)[C@@H](O)[C@]1(C)O,7.04%
17,O=C(c1ccccc1)c1ccc(O)cc1,-2.97% [at 78.8 µM]
18,CCC1CCC(CCC(=O)O)C1 (stereo not given),21.5% [at 78.8 µM]
19,CC(C)(C)C1(CCc2ccc(Cl)cc2)CO1 (stereo not given),14.2%
20,CC(C)C(=O)OCCOc1ccccc1,-15.2%

row,SMILES,"activity change, negative = inhibition"
1,O=C1CC[C@@H](C(=O)O)N1,6.48%
2,CCN(CC)c1ccc(C(=C2C=CC(=[N+](CC)CC)C=C2)c2ccc(S(=O)(=O)O)cc2S(=O)(=O)[O-])cc1,8.97%
3,OCC(CO)n1cnc(-c2ccc(F)cc2)c1-c1ccnc(Oc2ccccc2)n1,-2.3%
4,CCCCCCCCCCCCCCN(C)C,-3.67% [at 28.5 µM]
5,COc1ccc(-c2cc(=S)ss2)cc1,11.1%
6,CC(=O)OCCC(C)CC(C)(C)C (stereo not given),-4.06%
7,CCCCCCC(CO)CCCC (stereo not given),0.952%
8,Cc1cccc2sc(N)nc12,0.109% [at 78.8 µM]
9,CC(C)OC(=O)c1ccccc1C(=O)OC(C)C,0.659%
10,BrC(Br)C(Br)Br,0.704%
11,O=S(=O)(O)CO,-1.58%
12,O=P(O)(O)Oc1ccccc1,18.6%
13,O=c1[nH][nH]c(=O)c2cc([N+](=O)[O-])ccc12,2.24% [at 78.8 µM]
14,CCN(Cc1cccc(S(=O)(=O)O)c1)c1ccc(C(=C2C=CC(=[N+](CC)Cc3cccc(S(=O)(=O)O)c3)C=C2)c2ccc(O)cc2S(=O)(=O)[O-])cc1,0.508%
15,CCSC(=O)N(CC)CC,-1.91%
16,CC(=O)OCC(=O)[C@@]1(OC(C)=O)[C@@H](C)C[C@H]2[C@@H]3C[C@H](F)C4=CC(=O)C=C[C@]4(C)[C@@]3(F)[C@@H](O)C[C@@]21C,6.86%
17,C=CC(=O)O,7.85%
18,COc1cc(C(C)=O)ccc1OCCCN1CCC(c2noc3cc(F)ccc23)CC1,2.82%
19,CN(C)CC/C=C1\c2ccccc2Sc2ccc(Cl)cc21,-19%
20,CN1C(CSCC(F)(F)F)Nc2cc(Cl)c(S(N)(=O)=O)cc2S1(=O)=O (stereo not given),5.13%
